Screening results as filed in PubChem.
Most compounds without a hit are left out; they make up all but 11% or so of the library.
hNpr1 antagonist – Natriuretic polypeptide receptor (hNpr1) antagonism - Primary qHTS | HEK293 hNpr1 GloSensor cGMP, ANP-stimulated luminescence | Potency, µM (doses to about 46.3 µM), actives largely listed as inhibitors | Atrial natriuretic peptide receptor 1 (Homo sapiens), P16066 | 76,000 tested, 1.6% active; calls by dose curve; note: nearly all actives have a fitted effect of over 60% in size
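Compound pre-incubated 30 min at room temperature on GloSensor-loaded HEK293 cells stably carrying hNpr1 and the pGS-40F cGMP biosensor. Stimulation uses hNppA at 0.1 nM final; luminescence is taken at baseline and 20 min post-agonist.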
3T3 cytotox – Cytotoxic Profiling in NIH 3T3 Cell Line of Diverse Libraries Using Quantitative High-Throughput Screening; NIH 3T3 viability, CellTiter-Glo ATP luminescence, 48-72 h; Potency, µM (titrated, usually from 96.7 µM), actives largely listed as inhibitors; 94,000 tested, 4.3% active; AID 1345082, 2018; note: nearly all actives have a fitted effect of over 55% in size
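Cytotoxicity is measured as loss of cellular ATP: NIH 3T3 cells (400/well) are exposed to compound for 48 or 72 hr at 37 °C, then CellTiter-Glo luminescence is imaged after 10 min at room temperature.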
HEK cytotox – Cytotoxic Profiling in HEK 293 Cell Line of Diverse Libraries Using Quantitative High-Throughput Screening; Potency, µM (series often up to 115 µM), hits mostly inhibitors; 94,000 tested, 6.6% active; HEK 293 viability, ATP luminescence (CellTiter-Glo), 48-72 h; note: nearly all actives have a fitted effect of over 60% in size
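Cytotoxicity was scored by loss of ATP-coupled luminescence (CellTiter-Glo) in HEK 293 cells. Compound treatment ran 48 or 72 hr at 37 degree Celsius, 5% CO2, 95% humidity.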
FLuc inh – Firefly luciferase inhibition profiling of diverse chemical library using quantitative high-throughput screening; Potency, µM (series often up to 115 µM), usual class: inhibitors; AID 1347043, 2019; Luciferin 4-monooxygenase (Photinus pyralis), P08659; 76,000 tested, 2.5% active; purified P. pyralis luciferase, luminescence, biochemical; note: nearly all actives have a fitted effect of over 65% in size
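Luminescence read by CCD imaging after purified firefly luciferase (10nM final) was added to substrate buffer holding 10uM D-luciferin and 10uM ATP, pH 7.5, pre-dosed with compound.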
A number is an active result; – = inactive; ? = inconclusive; · = not tested or not shown; ! = not confirmed by another sample. Unless noted, calls come from the whole dose curve; as a rule, active = well fitted curve in the direction sought with a large enough effect; inconclusive = small, poorly fitted or top-dose-only effect, or another doubt; inactive = no such curve, though single readings can be large; an effect the other way counts as inactive or inconclusive.

SMILES	hNpr1 antagonist	3T3 cytotox	HEK cytotox	FLuc inh
O=C(c1ccc2ncccc2c1)N1CCC2(CC1)Nc1ccccc1NC2=O	–	–	89.1µM	–
Fc1ccc(-c2ccc3ncc(Nc4ccccn4)n3n2)cc1	–	?	89µM	–
O=C(NCCc1noc(-c2ccccc2)n1)c1ccccc1	–	–	?	–
CSc1ccc(-c2cccc(CN3CCC(NC(=O)c4ccc(F)cc4)CC3)c2)cc1	·	–	–	·
CC(C)n1cc(CN(C)C(=O)c2cc(COc3ccccc3)on2)cn1	–	?	?	?
COc1ccccc1C(=O)N1CC(Oc2ccc(F)cc2F)C1	·	–	–	·
O=C1COc2ccc(OCc3cccnc3)nc2CN1Cc1ccccc1F	?	?	89µM	–
CSc1cccc(NC(=O)N2CCC(c3cc(-c4cccc(C)c4)n[nH]3)CC2)c1	–	17.8µM	44.7µM	–
COc1ccc(-c2nc(-c3c(C)noc3C)cc3c2cc(-c2ccccc2)n3C)cn1	–	50µM	?	–
O=C(Nc1ccc(Cl)cc1)NC1CCN(c2nc3ncccc3o2)C1 (centres undefined)	·	–	–	·
O=C(NC1CCCCCC1)c1cn2cc(-c3ccc(F)cc3)sc2n1	·	?	–	·
COc1ccc(C2Cn3cnc(-c4nc(-c5ccc(OC(C)C)cc5)no4)c3CO2)cc1 (centres undefined)	–	–	–	?
Cc1cccc(C)c1-c1nnc2ccc(C(=O)NCc3cccs3)cn12	·	–	?	·
CN1c2cc(C(=O)Nc3ccc(Br)cc3)ccc2C(=O)N2CCCCCC21 (centres undefined)	–	?	35µM	?
O=C(NC1CC1)C1CCCN(c2nccc(Nc3ccccc3F)n2)C1 (centres undefined)	·	89µM	?	·
CCCc1nnc(C[C@@H]2C[C@@H](C(C)C)[C@H](CN3CCC(O)CC3)C=C2C)o1	–	–	–	–
Cc1ccc(-c2nnc3ccc(N(C)c4cccc(C)c4)nn23)nc1	–	?	56µM	–
COc1cccc(CN2CCCC3(COc4ccccc4C(=O)N3)C2)c1 (centres undefined)	–	?	?	–
O=C(Cn1ccn2nc(-c3ccccc3)c(CO)c2c1=O)Nc1cccc(Br)c1	–	–	?	–
CCCc1nnc(C[C@@H]2C[C@@H](C(C)C)[C@H](CN3CCN(CCO)CC3)C=C2C)o1	–	?	?	–
O=C1N[C@@H]2CCN(C(=O)c3ccccc3)[C@@H]2C(=O)N1c1ccc(Oc2ccccc2)cc1	–	–	–	–
O=c1n(-c2ccc(C(F)(F)F)cc2)nc2n1CCN(Cc1ccsc1)C2	·	?	50µM	·
COc1ccccc1C(O)c1nc(Nc2cccc(F)c2)n[nH]1 (centres undefined)	–	–	?	–
C[S+](=O)([O-])c1ccc(-c2nnc3ccc(C(=O)NCCc4ccccc4F)cn23)cc1	·	?	–	·
Cc1ccccc1-c1[nH]nc2ncc(-c3ccnn3C)nc12	–	?	–	–
SMILES	hNpr1 antagonist	3T3 cytotox	HEK cytotox	FLuc inh
Fc1ccc2nc(CO[C@H]3CN(Cc4ccc5ccccc5n4)C[C@H]3F)[nH]c2c1	?	?	89µM	?
CC1Oc2ccc(NC(=O)C3CCCC3)cc2CN(Cc2ccc(F)cc2)C1=O (centres undefined)	–	25µM	?	–
OCCC1CN(c2cc(C(F)(F)F)ccn2)CCN1CC1CCCCC1 (centres undefined)	–	?	?	–
Cc1noc2c(NCCN(C)C)cc(-c3ccc(F)cc3)nc12	–	40µM	?	–
CS(=O)(=O)N1CCC(OC2CCN(C(=O)Nc3ccc(F)cc3)CC2)CC1	–	–	–	–
O=C(N[C@@H]1CN(Cc2ccccc2)C[C@H]1CO)c1cn[nH]c1	–	–	–	–
O=C(Nc1ccc2c(N3CCCCC3)ncnc2c1)c1ccc(F)cc1	–	28µM	?	?
Cc1nn(-c2ccc(C(C)(C)C)cc2)c(C)c1[C@@H]1C=C[C@@H](NC(=O)NC(C)C)C1	?	45µM	45µM	14µM
COc1ncccc1-c1cc(-c2cccnc2)c2cncn2c1	–	?	?	–
O=[S+]([O-])(NC1CCN(Cc2cccc(-c3cccs3)c2)CC1)c1ccccc1	·	40µM	45µM	·
COc1ccc(C(=O)N2CCC3(C2)C(=O)N(CCc2ccccc2)c2ccccc23)cc1 (centres undefined)	?	?	40µM!	–
Cc1ccc(C(=O)N2CCCC3(CNc4ncccc4[S+](=O)([O-])N3)C2)cc1 (centres undefined)	·	–	–	·
O=C(NC1CCCN(c2ccc3nnc(C4CC4)n3n2)C1)c1ccccc1Cl (centres undefined)	·	–	?	·
Cn1cc(CN2CCC(C(O)c3cccnc3)CC2)c(-c2ccc(C3CCCCC3)cc2)n1 (centres undefined)	–	79.4µM	79.4µM	–
Cc1noc2c(NCCN(C)C)cc(-c3ccc(Cl)cc3)nc12	–	25µM	45µM	–
CC1(C)CC2CC(C)(CN2C(=O)CC(c2ccccc2Cl)c2c[nH]c3ccccc23)C1 (centres undefined)	–	?	25µM	–
COc1ccccc1-c1cccc(CN2CCCC(C(=O)N3CCC(c4ccccc4)CC3)C2)c1 (centres undefined)	·	?	40µM	·
O=C(CC1CCCN(c2cnn(CC3CC3)c(=O)c2)C1)Nc1cccc(F)c1 (centres undefined)	–	22.4µM	?	–
COc1cccc(-c2ncc3c(n2)OCCN(c2cccc(C(F)(F)F)c2)C3=O)c1	–	?	?	2µM
CCn1cc(S(=O)(=O)N2CCC3(CC2)CN(C2CCC2)CC3COC)cn1 (centres undefined)	–	?	?	–
O=C1NC2(CCN(Cc3ccc(F)cc3)C2)COc2ccccc21 (centres undefined)	–	28µM	?	–
CN1C[C@H](C(=O)Nc2ccccc2)C[C@H]1c1cccc(C(F)(F)F)c1	–	44.7µM	79.4µM	–
CN1CCN(C(=O)c2cc(COc3ccc(F)cc3F)on2)CC1c1ccccc1 (centres undefined)	–	?	20µM	–
O=C(Cc1ccccc1F)N1CCOc2ccc(CN3CCc4ccccc4C3)cc2C1	–	–	44.7µM	–
O=C(C1CCC(N2Cc3cccn3C2=O)CC1)C1CCN([S+](=O)([O-])c2cccs2)CC1 (centres undefined)	·	–	–	·
COc1cc(-c2nc(-c3c(C)noc3C)cc3c2cc(C)n3CCN(C)C)ccn1	–	?	71µM	–
COc1cccc(-c2cn3c(n2)N(C(=O)C2CCC2)CCC3)c1	–	–	?	?
